Screen size: about 2,400 compounds; about 20 (0.8%) were called active. This is one part of a sample in which actives are shown more often than they occur. A number with no mark means an inactive call.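 The calls were made as follows: active = AC50 no more than ten times the highest tested concentration, or full inhibition at every dose giving a flat fit (cut at about 30 µM in these data); inconclusive = flat fit with activity between 30% and 70%, or poor-quality invalid fit; inactive = AC50 more than ten times the top tested dose.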

One may read the AC50 as the midpoint of the concentration-response curve, whichever way the signal moves.

The nature of this test: inhibitors of ADP-Glo detection reagents, dose response, artefact control for GSK-3a inhibitor project, biochemical, luminescence, cell-free, homogeneous (AID 463205).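 Also: kinase-free counter-screen against the ADP-Glo detection reagents only; potency is for inhibitors that reduce the luminescence signal.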 As to conditions: 5 uM ADP.
Turning to `N#Cc1c2c(c(NCc3ccco3)n3c1nc1ccccc13)CCC2`, the AC50 was > 30 µM. In the case of `COc1ccccc1N1CCN(C(=O)c2cc(-c3ccccc3)on2)CC1` it was > 30 µM. The result for `CC(=O)Nc1ccc(C2(c3ccc(NC(C)=O)cc3)NC(=O)c3ccccc32)cc1` reads > 30 µM. The result for `CC(=O)Nc1ccc(Nc2ncnc(N)c2[N+](=O)[O-])cc1` reads > 30 µM. Turning to `Cc1cccc2c(N=Nc3ccccc3)c(O)[nH]c12`, the AC50 is > 30 µM.

As to `COc1ccc(C(=O)Nc2nc(C)cc(C)n2)cc1`, the AC50 was > 30 µM. For `COc1cc(OC)cc(C(=O)O/N=C(\N)c2ccccn2)c1`, the AC50 was > 30 µM. In the case of `Cc1ccc(C)c(N2CC(C(=O)Nc3nccs3)CC2=O)c1` (centres undefined) it was > 30 µM; in that of `COc1ccc(CNc2ccc3cn[nH]c3c2)c(OC)c1OC`, > 30 µM.

On to `CCCc1[nH]nc2c1C(c1ccc(O)c(OC)c1)C(C#N)=C(N)O2` (centres undefined), for which the AC50 was > 30 µM.

For `COc1ccccc1NC(=O)Nc1ccccc1Br`, the AC50 is > 30 µM. The result for `CN(C)C(=O)c1ccc(NC(=O)c2cc(-n3cnnc3)ccc2Cl)cc1` reads > 30 µM. In the case of `CS(=O)(=O)Nc1ccc(-c2cc(/C=C3\SC(N)=NC3=O)c[nH]c2=O)cc1` it was > 30 µM; in that of `Cc1ccc(NC(=O)CSCc2nc3c(nnn3Cc3ccc(F)cc3)c(=O)[nH]2)c(C)c1`, > 30 µM; in that of `Cc1cc(NC(=O)COC(=O)c2cc(S(=O)(=O)N3CCOCC3)ccc2N2CCCCC2)no1`, > 30 µM.

In the case of `CC(C)(C)C(=O)c1cnc(Nc2ccccc2Cl)s1`, the AC50 is > 30 µM. The result for `NC(=O)c1ccc(NC(=O)CSc2nnc(-c3ccc4c(c3)OCO4)o2)cc1` reads > 30 µM; that for `O=C(c1ccc2c3n(nc2c1)-c1ccccc1CO3)N1CCOCC1`, 22.5 µM (active); that for `N#Cc1c(NC(=O)CSc2n[nH]c(N)n2)oc(-c2ccccc2)c1-c1ccccc1`, > 30 µM. In the case of `NCCNc1ccc([N+](=O)[O-])c(NC2CC2)c1`, the AC50 was > 30 µM. Consider `NC(=O)c1ccsc1NC(=O)C1CC1`, for which the AC50 was > 30 µM. The result for `COc1ccc(/C=C2\Oc3cc(OCC(=O)N4CC(O)C[C@H]4C(=O)O)ccc3C2=O)cc1OC` (some centres undefined) reads > 30 µM; that for `C=CC(=O)Nc1sc2c(c1C(N)=O)CCCC2`, > 30 µM; that for `CCCCc1ccc(NC(=O)N[C@H](C(=O)O)C(C)CC)cc1` (some centres undefined), > 30 µM. Consider `CCOc1ccc(S(=O)(=O)Nc2cccc(C(=O)NCCCn3ccnc3)c2)cc1`, for which the AC50 was > 30 µM. The result for `O=C(c1ccccc1)c1cnc(Nc2ccccc2Cl)s1` reads > 30 µM. In the case of `CCN1CCN(c2nc(Nc3cccc(F)c3)nc(N)c2[N+](=O)[O-])CC1` it was > 30 µM; in that of `COc1cccc(/C=N/n2nnnc2N)c1OCC#N`, > 30 µM; in that of `Cc1nc2c(C)cccn2c1/C(O)=C1\C(=O)C(=O)N(CCN2CCOCC2)C1c1cccs1` (centres undefined), > 30 µM. The result for `CCCCCCCCCCCCCCCC[N+](C)(C)CC` reads > 30 µM. Regarding `CCc1cc(C(=O)c2ccc(OC)cc2)c(NC(=O)COCC(=O)O)s1`, the AC50 was > 30 µM.

As for `Cc1cccc(NC(=O)CSCc2nc3c(nnn3Cc3ccc(F)cc3)c(=O)[nH]2)c1C`, the AC50 was > 30 µM. On to `Nc1nccnc1C(=O)N/N=C/c1ccco1`, for which the AC50 is > 30 µM. In the case of `COc1ccc(/C=C2\Oc3cc(OCC(=O)N4CC(O)C[C@H]4C(=O)O)ccc3C2=O)c(OC)c1OC` (some centres undefined) it was > 30 µM; in that of `CCOC(=O)CC(C#N)c1c[nH]c2ccccc12` (centres undefined), > 30 µM.

As for `COc1ccc(Nc2sc(C(=O)c3ccc(Cl)cc3)c(N)c2C(=O)Nc2ccccc2OC)cc1`, the AC50 was > 30 µM. In the case of `CN(C)c1ccc(/C=N/NC(=O)c2ccccc2Cl)cc1` it was > 30 µM.

As for `Cc1ccc(-c2cn3cccnc3n2)cc1NC(=O)c1cccs1`, the AC50 was > 30 µM. Take `CC(C)c1c(C(=O)N/N=C/c2ccncc2)nnn1-c1nonc1N`: the AC50 was > 30 µM. The result for `CCOc1ccc2ccccc2c1/C=N/n1cncn1` reads > 30 µM; that for `COc1c2ccccc2nc2ccccc12`, > 30 µM.

With `COc1cccc(-c2nc(-c3ccccc3)[nH]c(=O)c2C#N)c1`, the AC50 was > 30 µM. In the case of `C[n+]1cccc(C2C(C#N)=C(N)Oc3c2ccc2ccccc32)c1` (centres undefined) it was > 30 µM.

Consider `CCOC(=O)c1[nH]c2c(c1C)C(=O)CC(c1ccc(OC)c(OC)c1)C2` (centres undefined), for which the AC50 was > 30 µM.

Turning to `COc1ccc(OC)c(/C=C2\Oc3cc(OCC(=O)N4CCC[C@H]4C(=O)O)ccc3C2=O)c1`, the AC50 was > 30 µM.

Turning to `Cc1sc2ncnc(NCCCN3CCCC3=O)c2c1C`, the AC50 was > 30 µM. In the case of `O=C(Nc1cccc(O)c1)c1ccc([N+](=O)[O-])cc1Cl` it was > 30 µM. In the case of `O=C(c1ccc2c3n(nc2c1)-c1ccc(Cl)cc1CO3)N1CCOCC1` it was > 30 µM. The result for `Nc1nc2n(n1)C(c1ccc(F)cc1)CC(c1ccc(F)cc1)N2` (centres undefined) reads > 30 µM; that for `Clc1cccc(/C=N/Nc2ncnc3ccccc23)c1`, > 30 µM.

In the case of `CCC/C(=N/NC(=O)c1nnn(-c2nonc2N)c1CN1CCCCC1)c1ccccc1`, the AC50 is > 30 µM. `CCNc1nc(NCC)nc(C(=O)OCCO)n1`: the AC50 is > 30 µM. On to `COc1ccc(NC(=O)CSc2nnc(-c3cccc(O)c3)o2)cc1`, for which the AC50 is > 30 µM.

Consider `CCOC(=O)c1c(NC(=O)CN2C(=O)NC3(CCCCC3C)C2=O)sc(C)c1CC` (centres undefined), for which the AC50 was > 30 µM. In the case of `CC(/C=N/NC(=O)CSc1nc2ccccc2n1C)=C\c1ccco1` it was > 30 µM; in that of `Cc1ccnc(NC(=O)Cn2c(=O)oc3cc(S(=O)(=O)N4CCCC4)ccc32)c1`, > 30 µM; in that of `OCc1cn(-c2ccccc2)nn1`, > 30 µM. In the case of `COc1cccc(NC(=O)[C@@H]2CCCN2S(=O)(=O)c2cccc3cccnc23)c1` it was > 30 µM; in that of `COc1ccc(-c2cc(C(=O)N3CCN(c4ccccc4)CC3)no2)cc1OC`, > 30 µM.

These data come from PubChem BioAssay AID463205 (Broad Institute, 2010).
